# Hits are enriched below; roughly 9.2% of the tested compounds scored in any of these assays.
# FLuc counter: counter-screen for miR-21 project: firefly luciferase inhibitors or activators. purified FLuc, Km substrates, luminescence inhibition. Potency, µM (titrated, usually from 57.5 µM), without a hit: at the highest dose activity change, negative = inhibition, most hits filed as inhibitors. 360,000 tested, 6.9% active;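 further: plate controls were vehicle for no effect and reference inhibitor for full effect; nearly all actives have a fitted effect of over 55% in size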
# Target sequence (P08659 whole entry, looked up): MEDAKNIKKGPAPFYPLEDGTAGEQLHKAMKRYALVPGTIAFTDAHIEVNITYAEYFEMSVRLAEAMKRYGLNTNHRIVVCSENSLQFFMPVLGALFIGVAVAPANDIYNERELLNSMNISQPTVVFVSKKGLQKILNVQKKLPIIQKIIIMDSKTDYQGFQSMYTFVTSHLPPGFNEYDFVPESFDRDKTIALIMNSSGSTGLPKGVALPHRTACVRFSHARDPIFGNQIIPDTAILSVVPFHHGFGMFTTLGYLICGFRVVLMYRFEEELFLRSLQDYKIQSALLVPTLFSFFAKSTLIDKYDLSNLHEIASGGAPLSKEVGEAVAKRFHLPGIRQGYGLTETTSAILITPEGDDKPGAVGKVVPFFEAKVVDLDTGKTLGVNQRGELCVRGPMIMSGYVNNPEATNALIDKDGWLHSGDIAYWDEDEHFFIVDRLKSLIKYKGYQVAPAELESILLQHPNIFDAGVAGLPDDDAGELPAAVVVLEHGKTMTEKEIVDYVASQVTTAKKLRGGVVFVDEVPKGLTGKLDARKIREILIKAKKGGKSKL
#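 Purified P. pyralis luciferase (10nM final) with 10uM D-luciferin and 10uM ATP (Km levels) in 50mM Tris acetate pH 7.5, 10mM Mg acetate, 0.01% Tween-20, 0.05% BSA; qHTS 6-point titration, ~60 µM downward; luminescence read.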
# ELG1 genotoxic: induces genotoxicity in HEK293T cells with luciferase-tagged ELG1; AID 504466; HEK293T ELG1-luciferase reporter, luminescence, 16 h; Potency, µM (doses to about 46 µM), inactives show at the highest dose activity change, positive = activation, hits mostly activators; 330,000 tested, 1.3% active; further: % of control where 0% means no effect; nearly all actives have a fitted effect of over 60% in size
#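 Luminescence read-out: rising ELG1-luciferase signal, reflecting elevated ELG1 protein under genetic stress, flags genotoxic compounds. Cells were treated for 16 hr at 37 °C before ONE-Glo detection.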
# SMN2 splice up: SMN2 splice variant enhancement; 210,000 tested, 2.8% active; HEK293 SMN2-luciferase splicing reporter, luminescence, 30-36 h; AID 1458; Potency, µM (highest dose often 46.1 µM), inactives show at the top dose activity change, positive = activation, actives largely listed as activators; further: % of control where 0% means no effect; nearly all actives have a fitted effect of over 55% in size
#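 HEK293 cells carry an SMN2 minigene-luciferase reporter in which exon 7 inclusion puts luciferase in frame. Cells were seeded at 2000 cells/well, attached for 10-12 hours, then exposed to compounds for 30-36 hours at 37C before ONE-Glo luminescence.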
# ELG1 DNA repair: blocks ELG1-dependent DNA repair in HEK293T cells; 330,000 tested, 2.3% active; AID 504467; Potency, µM (series often up to 46.1 µM), for inactives: at the highest dose activity change, negative = inhibition, actives largely listed as inhibitors; HEK293T ELG1-luciferase reporter, luminescence, 16 h; DNA damage induced by 5-fluorouridine; further: on the % scale 0 is the no-effect control and ±100 the full control effect; nearly all actives have a fitted effect of over 55% in size
#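 Reporter activity after DNA damage by 5-fluorouridine is monitored. Compound-treated cells incubate 16 hr at 37 °C, then ONE-Glo is added for 30 min before luminescence reading.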
# Rab9 prom act: Rab9 promoter activation; Huh7 Rab9 promoter-luciferase reporter, luminescence, 24 h; Potency, µM (series often up to 9.22 µM), inactives show top-dose activation, negative = inhibition, hits mostly activators; 320,000 tested, 2.8% active; AID 485297; further: % of control where 0% means no effect; nearly all actives have a fitted effect of over 60% in size
#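 Luminescence from Amplite-detected luciferase (10 minutes, ambient) reports Rab9 promoter activation. Before that, stable Rab9-luciferase Huh7 cells (1500/well, reduced-serum OP-MEM I plus 10% FBS) were exposed to compound for 24 hours at 37C.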
# NPC1 promoter act: NPC1 promoter activation; Huh7 NPC1 promoter luciferase reporter, 24 h; Potency, µM (top dose mostly 9.22 µM), for inactives: top-dose activation, actives largely listed as activators; 320,000 tested, 2.4% active; further: % of control where 0% means no effect; nearly all actives have a fitted effect of over 60% in size
#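 In 1536-well qHTS, Huh7 cells harboring an NPC1 promoter–luciferase construct received compound for 24 h; activation was quantified by luminescence following luciferase reagent addition.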
# Numbers without * were called inactive; ? = inconclusive; · = no result given; [ ] = dose if it differs, or a comment. The call rests on the fitted dose curve; in most records, active means well fitted curve in the direction sought with a large enough effect; inconclusive means small, poorly fitted or top-dose-only effect, or another doubt; inactive means no such curve, though single readings can be large; an effect the other way counts as inactive or inconclusive. Potency means the concentration at half of the fitted maximal effect.
SMILES,FLuc counter,ELG1 genotoxic,SMN2 splice up,ELG1 DNA repair,Rab9 prom act,NPC1 promoter act
C/C(=N\Nc1ccc(Cl)cc1)c1ccncc1,?,6%,·,?,4%,-2%
c1ccc(OCc2nc(-c3ccncc3)no2)cc1,?,10%,·,?,?,14%
CCOCC(=O)Nc1ccc(-c2cn3cccnc3n2)cc1,?,4%,13%,30%,3%,-1%
Cc1ccc2nc(-c3cccs3)oc(=O)c2c1,9.5µM*,-3%,-1%,?,-2%,-1%
Cc1ccc2sc(NNC(=O)C3COc4ccccc4O3)nc2c1C (stereo not drawn),0%,-2%,10µM*,2%,2%,-1%
CC1CCN(c2ccc3nnc(CCC(=O)NC(C)C)n3n2)CC1,-1%,2%,·,20%,-6%,-1%
O=c1oc2ccccc2nc1/C=C(\O)c1ccc(Br)cc1,24µM*,0%,·,?,12%,9%
O=C(O)/C=C\C(=O)Nc1ccc(OC(F)F)cc1,?,1%,1%,2%,-6%,-2%
O=c1[nH]ncc(N/N=C\c2cccs2)c1Cl,-3%,21µM*,?,?,-2%,-5%
CCOC(=O)c1c(NC(=O)c2ccco2)sc2c1CCCCC2,17µM*,-1%,26%,-1%,-7%,9%
CCOc1ccc(-c2nc3c(c(CC)nn3-c3ccccc3)c3cc(OC)c(OC)cc23)cc1,2%,·,5%,·,·,·
COc1ccc(OCC(=O)Nc2ccc(NC(=O)c3ccco3)cc2)cc1,0%,?,28µM*,?,24%,14%
O=C(COC(=O)c1cccnc1)c1ccc(Cl)cc1,11µM*,-5%,-20%,10%,-2%,-5%
O=C(CSc1ncnc2ccccc12)c1cccs1,1.5µM*,?,·,?,0.45µM*,1.8µM*
COc1ccc(CNc2ncnc3onc(-c4ccc(F)cc4)c23)cc1,-7%,·,·,·,·,·
COc1cc(-c2nnc(SCC(=O)Oc3ccc(C)cc3C)o2)cc(OC)c1OC,-11%,·,·,·,·,·
Cc1cc2oc(C(=O)Nc3cccnc3)c(C)c2cc1C,?,13µM*,-13%,?,?,?
COc1cc(C(=O)OCC(=O)N2CCCCC2C)cc(NC(=O)c2cccs2)c1OC (stereo not drawn),-2%,-8%,-18%,18µM*,-6%,0%
O=C(Nc1cccc(Cl)c1)Nc1ccccc1C(=O)O,0.85µM*,?,·,?,0.13µM*,0.56µM*
Cc1nc(C/C(=N\N)c2ccc(O)cc2O)cs1,1%,3%,17%,-8%,0%,10%
CC(=O)Nc1ccc(NC(=O)COc2ccc(Br)cc2C)cc1,-1%,11%,-12%,7%,0%,2%
Nc1ccc(Oc2ccc3c(c2)OCO3)cc1,0%,-8%,6%,14%,9%,15%
Cc1cc2oc(=O)c(CC(=O)O)c(C)c2c2occ(-c3ccccc3)c12,6µM*,·,21%,·,·,·
O=C(c1cn(-c2ccccc2)nc1-c1cccs1)N1CCN(c2ccccn2)CC1,3.8µM*,-18%,-36%,?,3%,-4%
CCCC(=O)Nc1ccc(NC(=O)c2cccc(OC)c2)nc1,12µM*,12%,?,?,3.2µM*,?
SMILES,FLuc counter,ELG1 genotoxic,SMN2 splice up,ELG1 DNA repair,Rab9 prom act,NPC1 promoter act
CC(C)(C)OC(=O)NCCCCCNC(=O)c1nc[nH]c1C(=O)N1CCc2ccccc2C1,·,-8%,·,16µM*,·,·
COc1cc(NC(=O)c2cccnc2Sc2ccc(Cl)cc2)cc(OC)c1OC,3%,-4%,-34%,8.2µM*,-6%,-1%
Cn1c(NC(=O)c2ccc(C(C)(C)C)cc2)cc(=O)n(C)c1=O,-10%,9.2µM*,8%,?,17%,14%
CCOc1ccccc1CNC(=O)C1CCN(C(=O)c2sccc2-n2cccc2)CC1,0%,-5%,-6%,13µM*,1%,1%
CCOC(=O)c1c(C)[nH]c(C(=O)COC(=O)C2CC2)c1C,9.5µM*,?,·,?,-2%,0%
COC(=O)/C(=C1/Oc2ccc(C(C)(C)C)cc2S1)C(F)(F)F,4.8µM*,?,-16%,?,?,?
CCOc1ccc(NCC(=O)Nc2ccc(C)cc2C)cc1,0%[2.3 µM],-3%,-9%,-13%,-4%,-5%
O=C(N/N=C/c1ccccn1)c1ccc(Br)o1,-22%,5%,-12%,-8%,0%,-4%
CCc1ccc(S(=O)(=O)c2ccc(-n3nc(C)cc3N)cc2)cc1,-1%,-9%,-15%,?,0%,-10%
O=C(Nc1ccc(F)cc1)c1ccc2ncsc2c1,24µM*,?,·,?,3.5µM*,2.2µM*
COc1ccc(/C=C/C(=O)NC(=S)N2CCOCC2)cc1,11µM*,?,·,?,1.6µM*,3.5µM*
CC(C)(C)C(=O)Nc1cccc(C(=O)c2cccc(NC(=O)C(C)(C)C)c2)c1,?,-7%,2%,?,3%,-2%
CCOCCCNC(=O)c1cc(Nc2ccc(OC)cc2OC)nc2ccccc12,?,-6%,·,-29%,0%,1%
CNC(=O)CCc1nc(-c2ccc(C(C)(C)C)cc2)no1,4.8µM*,15%,-17%,?,13%,?
COC(=O)c1ccc(/C=N/OCC(=O)NC2CCCC(C)C2C)cc1 (stereo not drawn),-7%,-11%,-74%,-15%,-1%,-6%
COc1cc2c(cc1OC)C(Nn1cnnc1)=NC1(CCCC1)C2,-2%,-1%,·,?,-2%,0%
CSCC[C@H](N)C(=O)N1CCC(C(=O)N[C@@H](C)C(=O)NCc2ccc(F)cc2)CC1,0%,-3%,·,3%,-3%,-3%
CC(/C=N/NC(=O)c1nn(C)c(C)c1Br)=C\c1ccccc1,1.9µM*,?,·,?,3.5µM*,?
COc1ccc(NC(=O)CCNS(=O)(=O)c2cc(Br)ccc2Br)cc1S(N)(=O)=O,1%,0%,·,-7%,-3%,-2%
COc1ccc(Cl)cc1NC(=O)CN(c1cccc(C)c1C)S(=O)(=O)c1ccccc1,-5%,·,-19%,·,·,·
CCc1cc(=O)oc2c3c(cc(OCC(=O)NCCCn4ccnc4)c12)OC(C)(C)CC3,-10%,10%,·,?,-12%,-2%
O=C(NCCN1C(=O)S/C(=C\c2cccs2)C1=O)[C@H](Cc1ccccc1)N1C(=O)c2ccccc2C1=O,1%,3%,-13%,-16%,-7%,-1%

# Screens deposited in PubChem BioAssay by National Center for Advancing Translational Sciences (NCATS).
